This note sets out measurements from PubChem BioAssay (NCATS).

Results filed as inconclusive are left out. A number with no mark means an inactive call. Calls of active or inactive are those of the source. Calls come from the whole dose curve; as a rule, active = well fitted cell-killing curve with a large enough effect; inconclusive = small, poorly fitted or top-dose-only effect, or effect the other way; inactive = flat fitted curve, though single readings scatter.

Common to all, as to assay: Primary qHTS to identify gynecologic anti-cancer compounds using libraries of approved drugs and bioactive compounds (AID 1345084); note: nearly all actives have a fitted effect of over 55% in size
Details in all cases: Gynecologic cancer cell panel viability, ATPlite luminescence, 48 h; series mostly up to 57.5 µM
In general terms: In qHTS, concentration-response curves come from the screen itself.

Assay [1] deals with OV90. A digest of the protocol:
(§1)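 Cells, 1,000 per well, were allowed to settle for 16 h at 37 C before compound addition. Five concentrations were tested for 48 h, and viability was read by ATPlite luminescence after 15 min at room temperature.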

For assay [2], the system named is SKOV3. A digest of the protocol:
as §1

Assay [3] relates to Tov-21-G. In short, it runs like this: as §1
The subject of assay [4] is Tov112D. A digest of the protocol:
as §1
% is set by controls: 0 for no effect and ±100 for the full control effect; potency is the fitted concentration of half-maximal effect.

Turning to `CC1(CO)CC(O)[C@]2(C(=O)O)CCC34CC3(C=CC3[C@]5(C)C(CC[C@]34C)C(C)(CO)[C@@H](O)[C@H](O)[C@@H]5O)C2C1` (some centres not stated), the Potency entry in assay [1], in assay [2], in assay [3] and in assay [4] was “inactive” each time.
For `C/C=C(/C)C(=O)O[C@@H]1C[C@@H](OC(=O)CC(C)C)C2(C)C3C(=O)C=C(C)C2C3C1(C)C` (some centres not stated), the Potency entry in assay [1], in assay [2], in assay [3] and in assay [4] was “inactive” in each case.
For `COc1ccc2c(NC(=O)Nc3cccc(C(F)(F)F)n3)ccnc2c1`, the Potency entry in assay [1], in assay [2], in assay [3] and in assay [4] was “inactive” throughout.
For the compound `O=C(NCCCN1CCOCC1)c1cnn2c(-c3ccccc3)cc(-c3ccccc3)nc12`, the Potency entry in assay [1], in assay [2], in assay [3] and in assay [4] was “inactive” throughout.
As for `COc1ccc(NC(=O)c2ccc(-c3ccc(-c4nnc(C)o4)cc3C)cc2)cc1N1CCN(C)CC1`, the Potency result in assay [1], in assay [2], in assay [3] and in assay [4] was “inactive” in each case.
In the case of `COc1ccc(S(=O)(=O)n2cnc3cc(C)c(C)cc32)cc1`, the Potency entry in assay [1], in assay [2], in assay [3] and in assay [4] was “inactive” in each case.
Regarding `Nc1ncnc2c1c(-c1ccc(Cl)cc1)nn2-c1cccc(-c2cnnn2Cc2cccc(-c3ccccc3)c2)c1`, the Potency entry in assay [1], in assay [2], in assay [3] and in assay [4] was “inactive” in each case.
Turning to `Cc1noc(C)c1-c1cc(O)cc(C(O)c2ccccc2)c1` (configuration not stated), the Potency result in assay [1], in assay [3] and in assay [4] was “inactive” in each case. Further, in assay [2], the Potency was 15.8 µM (active).
`N#CSc1cc(SC#N)c(N)nc1N`: the activity change, negative = cytotoxicity in assay [1] was 2.64% [at 11.6 µM]; in assay [2] it was -0.394% [at 11.6 µM]; in assay [3], -3.87% [at 11.6 µM].
On to `COC(=O)c1ccc2c(c1)[nH]c1ncnc(NCCCN3CCCCC3)c12`, for which the Potency result in assay [1], in assay [2], in assay [3] and in assay [4] was “inactive” throughout.
For the compound `O=C(Nc1ccc(-c2ccc(Cl)c(Cl)c2)cc1)C1=C(O)c2ccccc2S(=O)(=O)N1`, the Potency entry in assay [1], in assay [2], in assay [3] and in assay [4] was “inactive” each time.
As for `C=CC(=O)N1CC(N2CCN(C(=O)CNc3cc(C4CC4)c(Cl)cc3O)CC2)C1`, the Potency entry in assay [1], in assay [2], in assay [3] and in assay [4] was “inactive” throughout.
For the compound `CC(C)(O)C1CC(=O)C2(C)C(CCC3(C)C(c4ccoc4)OC(=O)C4OC432)C12CCC(=O)OC2` (configuration not stated), the Potency result in assay [1], in assay [2], in assay [3] and in assay [4] was “inactive” throughout.
Take `C[C@H]1CC[C@@]2(OC1)O[C@H]1CC3[C@@H]4CC[C@@H]5C[C@@H](O[C@@H]6O[C@H](CO)[C@@H](O[C@@H]7O[C@@H](C)[C@H](O)[C@@H](O)[C@H]7O)[C@H](O)[C@H]6O[C@@H]6O[C@H](CO)[C@@H](O)[C@H](O)[C@H]6O)CC[C@]5(C)C4CC[C@]3(C)[C@H]1[C@@H]2C` (some centres not stated): the activity change, negative = cytotoxicity in assay [1] was -17.7% [at 11.6 µM]; in assay [2] it was -15.8% [at 11.6 µM]; in assay [3], -2.16% [at 11.6 µM]; in assay [4], -1.68% [at 11.6 µM].
Consider `COC1=CC(=O)O/C1=C(/OC)[C@@H]1O[C@H]1c1ccccc1`, for which the Potency result in assay [1], in assay [2], in assay [3] and in assay [4] was “inactive” in each case.
With `COc1ccc(CN2CCN(C(=O)CCNC(=O)c3ccc(C(C)(C)C)cc3)CC2)cc1`, the Potency result in assay [1], in assay [2], in assay [3] and in assay [4] was “inactive” in each case.
With `CC#C[C@@H](CC(=O)O)c1ccc(OCc2cccc(-c3ccc(C(F)(F)F)cc3)c2)cc1`, the Potency result in assay [1], in assay [2], in assay [3] and in assay [4] was “inactive” throughout.
Turning to `CC(C)NCCCn1c(Sc2cc3c(cc2I)OCO3)nc2c(N)ncnc21`, the Potency was 0.398 µM (active) in assay [1], 2 µM (active) in assay [2], 501 nM (active) in assay [3] and 891 nM (active) in assay [4].
In the case of `O=C(Nc1ccc(N(Cc2ccsc2)C(=O)Cn2nnc3ccccc32)cc1)C1CC1`, the Potency result in assay [1], in assay [2], in assay [3] and in assay [4] was “inactive” each time.
On to `CCCOc1ccc(S(=O)(=O)N2CCN(CCO)CC2)cc1-c1nc2c(CCC)cn(CC)c2c(=O)[nH]1`, for which the Potency entry in assay [1], in assay [2], in assay [3] and in assay [4] was “inactive” each time.
On to `C[C@@H]1O[C@@H](O[C@H]2CC[C@@]3(C)C(CC[C@]4(C)C3CC=C3[C@@H]5CC(C)(C)CC[C@]5(C(=O)O[C@@H]5O[C@H](CO)[C@@H](O)[C@H](O)[C@H]5O)CC[C@]34C)[C@]2(C)CO)[C@H](O)[C@H](O[C@@H]2O[C@H](CO)[C@@H](O)[C@H](O)[C@H]2O)[C@H]1O` (some centres not stated), for which the activity change, negative = cytotoxicity was -0.517% [at 11.6 µM] in assay [1], 8.14% [at 11.6 µM] in assay [2], -24% [at 11.6 µM] in assay [3] and 1.58% [at 11.6 µM] in assay [4].
Turning to `O=C(NC1(c2ccccc2)CC1)c1c(CN2CCC(N3CCCCC3)CC2)c(-c2cccc(C(F)(F)F)c2)nc2cc(Br)ccc12`, the Potency in assay [1] was 17.8 µM (active). For the same compound, the Potency result in assay [2], in assay [3] and in assay [4] was “inactive” each time.
